Test system in the first test: not listed separately
The experiment in a line: probe aNog binding to arrayed compounds – biochemical, biotinylated probe, 635/667 nm fluorescence, primary screen (AID 1115).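 Also: probe is biotinylated aNog protein used at 0.15 µg/mL for 1 h at 4 C; z-score combines 667 nm fluorescence of each spot with its signal to noise.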 The note with it: small-molecule microarray, higher = more signal.
Take `[N-]=[N+]=NCc1ccccc1C[C@@]1(C(=O)NCC(O)CO)N=C(c2ccc(OCCCO)cc2)O[C@@H]1c1ccccc1CN=[N+]=[N-]` (stereo not given in full): the composite z-score stood at 2.29. Compound `COc1ccc(C#Cc2ccc3c(c2)[C@]2(C(=O)N3)[C@H](C(=O)NC[C@H](O)c3ccccc3)[C@H]3C(=O)O[C@H](c4ccccc4)[C@H](c4ccccc4)N3[C@@H]2c2ccccc2OCCO)cc1` showed a composite z-score of 0.325.

In turn, `COC(=O)[C@@]1(Cc2ccccc2)[C@H]2c3cc(C(=O)N(C)C)n(Cc4cc(C)n(C)n4)c3C[C@H]2CN1C(=O)c1ccccc1` had a composite z-score of -0.199.

`C#CCN(C(/C=C/c1ccccc1)CO)C(C(=O)O)c1ccccc1` (stereo not given): the composite z-score is -0.242. As to `COc1ccc([Si](C)(C)[C@@H]2[C@@H](CCn3cc([C@H](O)c4ccccc4)nn3)O[C@]3(C(=O)N(Cc4cccc(N5CCOC5=O)c4)c4ccccc43)[C@H]2C)cc1`, the composite z-score is -0.256. `Cc1ccc(S[C@]2(C(=O)O)CC(=O)N(C3Cc4ccccc4C3)[C@@H]2c2ccc(CO)cc2I)cc1`: the composite z-score was found to be 0.22. With `CCOC(=O)C[C@H]1[C@H](OC(=O)c2ccc(-c3ccccc3)cc2)[C@@H](NC(=O)Cc2ccc(OC)cc2)c2cc(OCCCO)ccc2N1C(=O)c1ccc2ccccc2n1`, the composite z-score is -0.201.

With `COc1ccc([Si](C)(C)[C@@H]2[C@@H](CC(=O)N(CCO)Cc3ccccc3)O[C@]3(C(=O)N(C)c4ccccc43)[C@H]2C)cc1`, the composite z-score stood at 0.422. Still for that read-out and setting: next, `O=c1cccc(C=Cc2ccccc2)o1`: -0.411; `O=C1OCC=C[C@H]2OC34C=CCN(c5ccc6ccccc6c5)C(=O)[C@H]3N(CCCO)C(=O)[C@@H]4[C@@H]12` (stereo not given in full): 0.135.

With `COCCOC(=O)N1C(=O)[C@@]2(c3cc(C#CC4=CCCCC4)ccc31)[C@H](C(=O)N1CCc3cc(OC)c(OC)cc3C1)[C@H]1C(=O)O[C@H](c3ccccc3)[C@H](c3ccccc3)N1[C@@H]2c1ccccc1OCCO`, the composite z-score is 0.365. Same read-out and setting: next, `COCCOC(=O)N1C(=O)[C@@]2(c3cc(C#CCC(C(=O)OC)C(=O)OC)ccc31)[C@H](c1ccccc1OCCO)N1[C@H](c3ccccc3)[C@H](c3ccccc3)OC(=O)[C@H]1[C@@H]2C(N)=O`: 0.141; `CC(C)OC(=O)CC(=O)CC(O)c1ccc(C#N)cc1` (stereo not given): -0.397; `COC(=O)[C@@]1(Cc2ccc(OC)cc2)[C@H]2c3cc(C(=O)N(C)C)n(Cc4c(OC)[nH]cc(C)c4=O)c3C[C@H]2CN1C(=O)c1ccccc1`: -0.248. `O=C1C[C@@](C(=O)NC2CC2)(c2ccc([N+](=O)[O-])cc2)[C@@H](c2ccc(CO)cc2)N1CC12CC3CC(CC(C3)C1)C2` had a composite z-score of 0.11.

In another test the target is Torsin-1A-interacting protein 1 (Homo sapiens) (UniProt Q5JTV8). The experiment in a line: compound microarray binding of lysate hLAP1 – cell lysate, small-molecule microarray, COS7 lysate, 635/667 nm fluorescence, primary screen (AID 1116). The note with it: 635 nm fluorescence, higher = more signal.
Chain of Torsin-1A-interacting protein 1 (Homo sapiens) (Q5JTV8 whole entry, looked up): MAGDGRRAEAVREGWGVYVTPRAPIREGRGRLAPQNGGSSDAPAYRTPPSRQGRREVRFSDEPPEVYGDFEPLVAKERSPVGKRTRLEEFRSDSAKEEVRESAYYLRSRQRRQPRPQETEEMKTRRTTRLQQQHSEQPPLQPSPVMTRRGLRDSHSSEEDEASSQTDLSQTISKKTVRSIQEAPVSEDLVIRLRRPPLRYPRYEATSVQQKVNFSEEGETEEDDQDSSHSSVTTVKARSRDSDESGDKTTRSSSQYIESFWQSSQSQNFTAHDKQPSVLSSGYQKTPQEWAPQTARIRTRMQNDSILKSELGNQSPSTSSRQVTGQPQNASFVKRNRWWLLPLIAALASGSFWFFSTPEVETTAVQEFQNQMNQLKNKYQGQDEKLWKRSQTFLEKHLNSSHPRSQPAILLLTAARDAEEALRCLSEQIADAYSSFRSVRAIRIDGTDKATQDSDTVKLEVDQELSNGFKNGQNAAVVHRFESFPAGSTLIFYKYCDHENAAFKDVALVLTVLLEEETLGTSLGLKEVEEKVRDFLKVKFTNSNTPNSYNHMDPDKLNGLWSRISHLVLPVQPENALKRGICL
In turn, `COc1ccc([Si](C)(C)[C@@H]2[C@@H](CC(=O)N3CCC[C@H]3CO)O[C@]3(C(=O)N(C)c4c(Br)cc(C)cc43)[C@H]2C)cc1` registered a composite z-score of 0.948.

Compound `CN(C)CCCCCCNC(=O)[C@H]1C[C@H]2C(=O)N[C@@H](CCCCN)C(=O)N2[C@H]1c1ccc(O)cc1` yielded a composite z-score of 4.52.

Consider `COCC(=C=CC[C@H](O)c1ccc(OCCO)cc1)C[C@H](O)c1cc(Cl)cc(Cl)c1O`, for which the composite z-score was 0.163. The same measure, in the same setting: next, `COc1cc(C(O)C2C=CC3C(=O)N(c4ccccc4)C(=O)C3N2Nc2ccc(C#N)cc2)cc(OC)c1OC` (stereo not given): 1.52. On the same count and under the same terms, as for `N#Cc1ccc(NN2C(C(O)c3ccc([N+](=O)[O-])cc3)C=CC3C(=O)N(c4ccccc4)C(=O)C32)cc1` (stereo not given), the figure is 0.818; as for `CC(=O)NCCCC[C@@H]1NC(=O)[C@@H]2C[C@H](C(=O)NCCCCCCNC(=O)CS)[C@H](c3ccc(O)cc3)N2C1=O`, 1.15. Still for that read-out and setting: as for `CCOC(=O)C[C@H]1[C@H](OC(=O)Cc2ccc3c(c2)OCO3)[C@@H](NC(=O)c2ccc(-c3ccccc3)cc2)c2cc(OCCCO)ccc2N1C(=O)c1ccccc1`, the figure is 0.42; as for `O=C1O[C@@H](c2ccccc2)[C@@H](c2ccccc2)N2[C@@H](c3ccccc3OCCO)[C@]3(C(=O)Nc4ccc(C#CC5(O)CCCCCC5)cc43)[C@@H](C(=O)Nc3nc4ccccc4s3)[C@H]12`, 0.367. `Cc1ccccc1C(O)C1C=CC2C(=O)N(C)C(=O)C2N1N1CCCCC1` (stereo not given) gave a composite z-score of 1.65. On the same count and under the same terms, next, `COCCOC(=O)N1C(=O)[C@@]2(c3ccccc31)[C@H](C(=O)Nc1nc3ccccc3s1)[C@H]1C(=O)O[C@H](c3ccccc3)[C@H](c3ccccc3)N1[C@@H]2c1ccc(OCCO)cc1`: 0.96; `CC(C)C[C@@H]1NC(=O)[C@H]2C[C@@H](C(=O)NCCCCCNC(=O)CS)[C@@H](c3cccc(OCCO)c3)N2C1=O`: 0.698; `COc1ccc(C#Cc2ccc3c(c2)[C@]2(C(=O)N3)[C@H](c3ccc(O)cc3)N3[C@H](c4ccccc4)[C@H](c4ccccc4)OC(=O)[C@H]3[C@@H]2C(=O)NC[C@H](O)c2ccccc2)cc1`: 0.818. The same measure, in the same setting: as for `O=C1OCC=C[C@H]2OC34C=CCN(c5ccc(Cl)cc5)C(=O)[C@H]3N(CCCCCCO)C(=O)[C@@H]4[C@@H]12` (stereo not given in full), the figure is -0.143; as for `C=CCOC(=O)[C@H]1[C@@H]2C(=O)O[C@@H](c3ccccc3)[C@@H](c3ccccc3)N2[C@@H](c2ccc(OCCOC(=O)[C@@H]3C[C@@H]4C(=O)N5CCC[C@H]5C(=O)N4[C@@H]3c3ccc(O)cc3)cc2)[C@]12C(=O)Nc1ccccc12`, 0.808; as for `CCCC[C@H]1OB(O)C[C@H]2C1=C(C)C[C@H]1C(=O)N(Cc3ccccc3)C(=O)[C@H]12`, -0.254.

`CCCC[C@@H]1C[C@H]1[C@@H](NC(=O)c1ccc(-c2ccccc2)cc1)c1ccc(-c2ccccc2)cc1` had a composite z-score of 0.285. On the same count and under the same terms, as for `COCC(=C=CC[C@@H](O)c1ccc(CO)o1)CCO`, the figure is 2.23; as for `Cc1ccc(S[C@]2(C(=O)NCc3ccccc3)CC(=O)N(Cc3ccccc3Cl)[C@@H]2c2ccc(CO)cc2I)cc1`, 0.0931; as for `CC=CC(O)C1C=CC2C(=O)N(c3ccccc3)C(=O)C2N1Nc1ccc(C(C)C)cc1` (stereo not given), 0.37. `COCCOC(=O)N1C(=O)[C@@]2(c3ccccc31)[C@H](C(=O)NC[C@H](O)c1ccccc1)[C@H]1C(=O)O[C@H](c3ccccc3)[C@H](c3ccccc3)N1[C@@H]2c1ccc(OCCO)cc1` displayed a composite z-score of 1.13.

Consider `[N-]=[N+]=NCc1ccccc1C[C@@]1(C(=O)NCC(O)CO)N=C(c2ccc(OCCCO)cc2)O[C@@H]1c1ccccc1CN=[N+]=[N-]` (stereo not given in full), for which the composite z-score was determined as 2.01. In the case of `COc1ccc(C#Cc2ccc3c(c2)[C@]2(C(=O)N3)[C@H](C(=O)NC[C@H](O)c3ccccc3)[C@H]3C(=O)O[C@H](c4ccccc4)[C@H](c4ccccc4)N3[C@@H]2c2ccccc2OCCO)cc1`, the composite z-score stood at 0.967.

For `COC(=O)[C@@]1(Cc2ccccc2)[C@H]2c3cc(C(=O)N(C)C)n(Cc4cc(C)n(C)n4)c3C[C@H]2CN1C(=O)c1ccccc1`, the composite z-score worked out at 3.2. `C#CCN(C(/C=C/c1ccccc1)CO)C(C(=O)O)c1ccccc1` (stereo not given): the composite z-score was -0.58. The same measure, in the same setting: as for `COc1ccc([Si](C)(C)[C@@H]2[C@@H](CCn3cc([C@H](O)c4ccccc4)nn3)O[C@]3(C(=O)N(Cc4cccc(N5CCOC5=O)c4)c4ccccc43)[C@H]2C)cc1`, the figure is -0.0689; as for `Cc1ccc(S[C@]2(C(=O)O)CC(=O)N(C3Cc4ccccc4C3)[C@@H]2c2ccc(CO)cc2I)cc1`, 0.365; as for `CCOC(=O)C[C@H]1[C@H](OC(=O)c2ccc(-c3ccccc3)cc2)[C@@H](NC(=O)Cc2ccc(OC)cc2)c2cc(OCCCO)ccc2N1C(=O)c1ccc2ccccc2n1`, -0.0103.

For `COc1ccc([Si](C)(C)[C@@H]2[C@@H](CC(=O)N(CCO)Cc3ccccc3)O[C@]3(C(=O)N(C)c4ccccc43)[C@H]2C)cc1`, the composite z-score was determined as 0.44. Same read-out and setting: next, `O=c1cccc(C=Cc2ccccc2)o1`: -0.363. On the same count and under the same terms, next, `O=C1OCC=C[C@H]2OC34C=CCN(c5ccc6ccccc6c5)C(=O)[C@H]3N(CCCO)C(=O)[C@@H]4[C@@H]12` (stereo not given in full): 0.208; `COCCOC(=O)N1C(=O)[C@@]2(c3cc(C#CC4=CCCCC4)ccc31)[C@H](C(=O)N1CCc3cc(OC)c(OC)cc3C1)[C@H]1C(=O)O[C@H](c3ccccc3)[C@H](c3ccccc3)N1[C@@H]2c1ccccc1OCCO`: 0.261; `COCCOC(=O)N1C(=O)[C@@]2(c3cc(C#CCC(C(=O)OC)C(=O)OC)ccc31)[C@H](c1ccccc1OCCO)N1[C@H](c3ccccc3)[C@H](c3ccccc3)OC(=O)[C@H]1[C@@H]2C(N)=O`: 1.21. The same measure, in the same setting: next, `CC(C)OC(=O)CC(=O)CC(O)c1ccc(C#N)cc1` (stereo not given): 1.67; `COC(=O)[C@@]1(Cc2ccc(OC)cc2)[C@H]2c3cc(C(=O)N(C)C)n(Cc4c(OC)[nH]cc(C)c4=O)c3C[C@H]2CN1C(=O)c1ccccc1`: 0.808. The compound `O=C1C[C@@](C(=O)NC2CC2)(c2ccc([N+](=O)[O-])cc2)[C@@H](c2ccc(CO)cc2)N1CC12CC3CC(CC(C3)C1)C2` had a composite z-score of 0.471.

Source of the values: PubChem BioAssay.
